# Results taken from PubChem BioAssay (EPA / NIEHS).
# “And” between values parts separate entries of the source, which are not always exact repeats. Equal entries are not always repeated. Results filed as inconclusive are left out. The source made the active and inactive calls. The calls were made as follows, unless noted: active = hit-call score of the fitted dose curve at least 0.9, where 1 is the maximum; inactive = score below 0.9.
# Legend:
# [1] = BSK_4H_Eotaxin3: BioMAP Diversity Plus: 4H Assay for Eotaxin 3 Biomarker Activity (AID 2283000); conditions: primary human endothelial cells (HUVEC); actives raise or lower the signal;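 as to outcome: CCL26 protein level quantified by ELISA in parallel with SRB cytotoxicity check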
# How it was run: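 Human umbilical vein endothelial cells (BSK_4H system) dosed with test chemical; Eotaxin-3 (CCL26) measured by ELISA 24 h after dosing. Bidirectional curve fitting relative to DMSO negative control as baseline.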
# [2] = biological target: human Peroxisome Proliferator-activated Receptor alpha (PPARa), PPARA (gene 5465) (UniProt Q07869); test: ATG_PPARa_TRANS: Attagene TRANS-FACTORIAL HepG2 Assay for human Peroxisome Proliferator-activated Receptor alpha (PPARa) (AID 2283001; active = hit-call score of the fitted dose curve at least 0.9, where 1 is the maximum)
# How it was run: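 HepG2 cells transiently transfected with multiplexed GAL4-UAS reporter units and chimeric NR-Gal4 constructs were dosed for 24 h. Reporter mRNA was measured by RT-PCR with fluorescent labelling and capillary electrophoresis; gain of signal fitted against DMSO.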
# [3] = biological target: human Peroxisome Proliferator-activated Receptor delta (PPARd), PPARD (gene 5467) (UniProt Q03181); test: ATG_PPARd_TRANS: Attagene TRANS-FACTORIAL HepG2 Assay for human Peroxisome Proliferator-activated Receptor delta (PPARd) (AID 2283002; active = hit-call score of the fitted dose curve at least 0.9, where 1 is the maximum)
# How it was run: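 Multiplexed trans-activation format: HepG2 liver cells expressing exogenous NR-Gal4 chimeras and GAL4-UAS reporters were exposed for 24 h. Reporter mRNA was detected by RT-PCR with capillary electrophoresis fluorescence; activity fitted as gain of signal relative to DMSO.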
# [4] = read-out: Intercellular Adhesion Molecule 1 (ICAM1), ICAM1 (gene 3383); test: BSK_3C_ICAM1: BioMAP Diversity Plus: 3C Assay for Intercellular Adhesion Molecule 1 (ICAM1) Biomarker Activity (AID 2283003); conditions: primary human endothelial cells (HUVEC); actives raise or lower the signal
# How it was run: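 Primary human umbilical vein endothelial cells in the BioMAP 3C system were exposed to chemicals for 24 h, then ICAM-1 was quantified by ELISA. Activity was fitted bidirectionally against the DMSO negative control baseline.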
# [5] = BSK_3C_Proliferation: Cell Proliferation Assessment in the BioMAP Diversity Plus: 3C Assay (AID 2283006); conditions: primary human endothelial cells (HUVEC);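 as to AC50: potency may reflect either rise or fall in cell number versus DMSO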
# How it was run: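 Human umbilical vein endothelial cells were grown sub-confluent and exposed to chemical for 48 h, then fixed with 10% TCA and stained with 0.1% sulforhodamine B; absorbance at 560 nm gave relative cell number, fitted bidirectionally against DMSO baseline.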
# [6] = biological target: Peroxisome proliferator-activated receptor gamma (Homo sapiens) (UniProt P37231); test: ATG_PPARg_TRANS: Attagene TRANS-FACTORIAL HepG2 Assay for human Peroxisome Proliferator-activated Receptor-gamma (PPARg) (AID 2283007; active = hit-call score of the fitted dose curve at least 0.9, where 1 is the maximum)
# How it was run: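 Multiplexed reporter transcription units in HepG2, 24 h dosing, reporter transcripts quantified by fluorescent RT-PCR and capillary electrophoresis. Increase over DMSO scored.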
# [7] = biological target: human Retinoic Acid Receptor gamma (RARg), RARG (gene 5916) (UniProt P13631); test: ATG_RARg_TRANS: Attagene TRANS-FACTORIAL HepG2 Assay for human Retinoic Acid Receptor gamma (RARg) (AID 2283009; active = hit-call score of the fitted dose curve at least 0.9, where 1 is the maximum)
# How it was run: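 HepG2 cells transiently transfected with multiplexed reporter units expressing chimeric RARg-GAL4 and GAL4-UAS-driven reporters; 24 h compound exposure. Reporter mRNA quantified by RT-PCR with fluorescent labelling and capillary electrophoresis; gain-of-signal fitted relative to DMSO baseline.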
# [8] = biological target: human RAR-related Orphan Receptor beta (RORb), RORB (gene 6096) (UniProt Q92753); test: ATG_RORb_TRANS: Attagene TRANS-FACTORIAL HepG2 Assay for human RAR-related Orphan Receptor beta (RORb) (AID 2283010; active = hit-call score of the fitted dose curve at least 0.9, where 1 is the maximum)
# How it was run: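 HepG2 cells were transiently transfected with multiplexed GAL4-UAS reporter units expressing chimeric nuclear receptor–GAL4 proteins, then dosed for 24 h. Reporter mRNA was quantified by RT-PCR with fluorescent labelling and capillary electrophoresis; gain of signal was fitted relative to DMSO.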
# [9] = biological target: human RAR-related Orphan Receptor gamma (RORg), RORC (gene 6097) (UniProt P51449); test: ATG_RORg_TRANS: Attagene TRANS-FACTORIAL HepG2 Assay for human RAR-related Orphan Receptor gamma (RORg) (AID 2283011; active = hit-call score of the fitted dose curve at least 0.9, where 1 is the maximum)
# How it was run: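 Reporter transcripts from a transfected RORg-GAL4 chimera in HepG2 cells were quantified 24 h after dosing by RT-PCR, 6-FAM labelling, HpaI digestion and capillary electrophoresis; increases over DMSO baseline were fitted.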
# [10] = biological target: Retinoic acid receptor RXR-alpha (Homo sapiens) (UniProt P19793); test: ATG_RXRa_TRANS: Attagene TRANS-FACTORIAL HepG2 Assay for human Retinoid X Receptor alpha (RXRa) (AID 2283012; active = hit-call score of the fitted dose curve at least 0.9, where 1 is the maximum)
# How it was run: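 HepG2 cells transiently transfected with multiplexed GAL4-UAS reporter units and chimeric NR-GAL4 fusions, dosed 24 h. Reporter mRNA measured by RT-PCR, FAM labelling, HpaI digestion and capillary electrophoresis; gain-of-signal fitted relative to DMSO baseline.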
# [11] = read-out: E-selectin (Homo sapiens) (UniProt P16581); test: BSK_3C_Eselectin: BioMAP Diversity Plus: 3C Assay for Eselectin Biomarker Activity (AID 2283015); conditions: primary human endothelial cells (HUVEC); actives raise or lower the signal;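 as to outcome: cell surface E-selectin protein quantified by ELISA 24 h after dosing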
# How it was run: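 E-selectin ELISA readout, fitted bidirectionally relative to DMSO, taken 24 h post-dosing in HUVEC cultures of the 3C system. Overt cytotoxicity tracked with sulforhodamine B staining of parallel wells.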
# [12] = read-out: Interleukin-1 alpha (IL1a), IL1A (gene 3552); test: BSK_BE3C_IL1a: BioMAP Diversity Plus: BE3C Assay for Interleukin-1 alpha (IL1a) Biomarker Activity (AID 2283016); conditions: primary human bronchial epithelial cells; actives raise or lower the signal
# How it was run: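 Human primary bronchial epithelial cells (BE3C system) were dosed with compound and IL-1a measured by ELISA 24 h later. Activity was fitted bidirectionally against DMSO baseline; cytotoxicity was tracked in parallel cultures by SRB total-protein staining.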
# [13] = read-out: Monocyte Chemoattractant Protein-1 (MCP1), CCL2 (gene 6347); test: BSK_3C_MCP1: BioMAP Diversity Plus: 3C Assay for Monocyte Chemoattractant Protein-1 (MCP1) Biomarker Activity (AID 2283017); conditions: primary human endothelial cells (HUVEC); actives raise or lower the signal
# How it was run: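 MCP-1 was measured by ELISA 24 h after dosing in primary HUVEC 3C cultures and fitted in both directions relative to DMSO; cytotoxicity was checked by SRB total-protein staining in parallel wells.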
# [14] = read-out: Monocyte Chemoattractant Protein-1 (MCP1), CCL2 (gene 6347); test: BSK_4H_MCP1: BioMAP Diversity Plus: 4H Assay for Monocyte Chemoattractant Protein-1 (MCP1) Biomarker Activity (AID 2283018); conditions: primary human endothelial cells (HUVEC); actives raise or lower the signal
# How it was run: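 Human umbilical vein endothelial cells (4H system) dosed with chemical; MCP-1 measured by ELISA 24 h after dosing. Bidirectional curve fitting against DMSO negative control as baseline; parallel SRB total-protein staining tracks overt cytotoxicity.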
# [15] = read-out: Human Leukocyte Antigen - DR isotype (HLADR), HLA-DRA (gene 3122); test: BSK_3C_HLADR: BioMAP Diversity Plus: 3C Assay for Human Leukocyte Antigen - DR isotype (HLADR) Biomarker Activity (AID 2283019); conditions: primary human endothelial cells (HUVEC); actives raise or lower the signal;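 as to outcome: ELISA of cell-surface HLA-DR on HUVEC 24 h after dosing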
# How it was run: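 Bidirectional fitting against DMSO was applied to the HLA-DR ELISA signal from human umbilical vein endothelial cells, 24 h post-dose. Cytotoxicity came from parallel SRB total-protein staining; 3C proliferation was counted by SRB at 48 h.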
# [16] = biological target: human Retinoid X Receptor beta (RXRb), RXRB (gene 6257) (UniProt P28702); test: ATG_RXRb_TRANS: Attagene TRANS-FACTORIAL HepG2 Assay for human Retinoid X Receptor beta (RXRb) (AID 2283013; active = hit-call score of the fitted dose curve at least 0.9, where 1 is the maximum)
# How it was run: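 HepG2 cells transiently transfected with multiplexed reporter units driven by GAL4-UAS and exogenous chimeric NR-Gal4 proteins; treated 24 h. Reporter mRNA measured by RT-PCR, 6-FAM labelling and capillary electrophoresis; gain-of-signal fitted versus DMSO baseline.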
# [17] = biological target: human Thyroid Receptor alpha (THRa1), THRA (gene 7067) (UniProt P10827); test: ATG_THRa1_TRANS: Attagene TRANS-FACTORIAL HepG2 Assay for human Thyroid Receptor alpha (THRa1) (AID 2283014; active = hit-call score of the fitted dose curve at least 0.9, where 1 is the maximum)
# How it was run: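 Transcripts from GAL4-UAS-driven reporters, measured after 24 h compound exposure by RT-PCR plus capillary electrophoresis of 6-FAM-labeled fragments, were fitted for gain of signal relative to DMSO. Cells: transiently transfected HepG2 expressing NR-Gal4 chimeras.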
# [18] = biological target: Nuclear receptor subfamily 1 group I member 2 (Homo sapiens) (UniProt O75469); test: ATG_PXR_TRANS: Attagene TRANS-FACTORIAL HepG2 Assay for human Pregnane X Receptor (PXR) (AID 2283008; active = hit-call score of the fitted dose curve at least 0.9, where 1 is the maximum)
# How it was run: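 HepG2 cells transiently transfected with multiple reporter units, here a PXR-GAL4 chimera driving a GAL4-UAS reporter; 24 h compound exposure. Reporter mRNA measured by RT-PCR, FAM labelling and capillary electrophoresis; gain of signal fitted against DMSO baseline.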
# [19] = biological target: human Retinoic Acid Receptor beta (RARb), RARB (gene 5915) (UniProt P10826); test: ATG_RARb_TRANS: Attagene TRANS-FACTORIAL HepG2 Assay for human Retinoic Acid Receptor beta (AID 2283004; active = hit-call score of the fitted dose curve at least 0.9, where 1 is the maximum)
# How it was run: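 Induction of reporter mRNA from a chimeric RARb-Gal4 construct was measured by RT-PCR, FAM labelling, HpaI digestion and capillary electrophoresis. Measurements followed 24 h compound treatment of transiently transfected human HepG2 liver cells, with DMSO as baseline.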
# [20] = biological target: Retinoic acid receptor alpha (Homo sapiens) (UniProt P10276); test: ATG_RARa_TRANS: Attagene TRANS-FACTORIAL HepG2 Assay for human Retinoic Acid Receptor alpha (RARa) (AID 2283005; active = hit-call score of the fitted dose curve at least 0.9, where 1 is the maximum)
# How it was run: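 HepG2 cells transiently transfected with multiple reporter units expressing chimeric RARα-GAL4 fusion, with GAL4-UAS-driven reporters. After 24 h compound exposure, reporter mRNA induction quantified by RT-PCR and capillary electrophoresis with fluorescent labeling; gain-of-signal fitted relative to DMSO control.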
# human Retinoid X Receptor beta (RXRb), RXRB (gene 6257), sequence (P28702 whole entry, looked up, the tested form may be a part): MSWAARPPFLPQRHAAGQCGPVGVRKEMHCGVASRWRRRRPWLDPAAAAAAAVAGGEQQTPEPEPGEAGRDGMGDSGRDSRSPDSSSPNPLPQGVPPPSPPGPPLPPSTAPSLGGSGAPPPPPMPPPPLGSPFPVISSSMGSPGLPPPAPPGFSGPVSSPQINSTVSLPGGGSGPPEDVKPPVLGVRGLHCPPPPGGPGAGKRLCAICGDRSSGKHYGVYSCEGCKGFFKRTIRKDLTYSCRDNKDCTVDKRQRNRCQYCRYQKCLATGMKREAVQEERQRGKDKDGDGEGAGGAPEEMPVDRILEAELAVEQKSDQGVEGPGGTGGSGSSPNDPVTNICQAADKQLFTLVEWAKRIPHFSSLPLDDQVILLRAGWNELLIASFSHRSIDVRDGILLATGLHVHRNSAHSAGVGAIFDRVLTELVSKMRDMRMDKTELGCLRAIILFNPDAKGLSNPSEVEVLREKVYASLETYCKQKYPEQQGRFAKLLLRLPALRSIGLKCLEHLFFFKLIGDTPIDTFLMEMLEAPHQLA
# human Peroxisome Proliferator-activated Receptor alpha (PPARa), PPARA (gene 5465), sequence (Q07869 whole entry, looked up, the tested form may be a part): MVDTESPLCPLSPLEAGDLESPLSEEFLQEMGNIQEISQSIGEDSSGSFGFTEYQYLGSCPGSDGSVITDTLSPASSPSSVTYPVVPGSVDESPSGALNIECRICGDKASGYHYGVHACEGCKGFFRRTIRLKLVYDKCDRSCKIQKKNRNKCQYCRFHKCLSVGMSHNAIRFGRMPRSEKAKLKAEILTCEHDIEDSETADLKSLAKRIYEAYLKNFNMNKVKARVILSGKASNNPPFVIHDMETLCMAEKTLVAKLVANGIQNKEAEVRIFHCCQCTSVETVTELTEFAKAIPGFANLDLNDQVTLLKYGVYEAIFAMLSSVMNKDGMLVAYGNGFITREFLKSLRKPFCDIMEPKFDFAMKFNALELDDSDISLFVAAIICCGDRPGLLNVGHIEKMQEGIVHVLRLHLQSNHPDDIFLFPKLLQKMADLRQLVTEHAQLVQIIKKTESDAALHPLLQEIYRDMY
# human Retinoic Acid Receptor gamma (RARg), RARG (gene 5916), sequence (P13631 whole entry, looked up, the tested form may be a part): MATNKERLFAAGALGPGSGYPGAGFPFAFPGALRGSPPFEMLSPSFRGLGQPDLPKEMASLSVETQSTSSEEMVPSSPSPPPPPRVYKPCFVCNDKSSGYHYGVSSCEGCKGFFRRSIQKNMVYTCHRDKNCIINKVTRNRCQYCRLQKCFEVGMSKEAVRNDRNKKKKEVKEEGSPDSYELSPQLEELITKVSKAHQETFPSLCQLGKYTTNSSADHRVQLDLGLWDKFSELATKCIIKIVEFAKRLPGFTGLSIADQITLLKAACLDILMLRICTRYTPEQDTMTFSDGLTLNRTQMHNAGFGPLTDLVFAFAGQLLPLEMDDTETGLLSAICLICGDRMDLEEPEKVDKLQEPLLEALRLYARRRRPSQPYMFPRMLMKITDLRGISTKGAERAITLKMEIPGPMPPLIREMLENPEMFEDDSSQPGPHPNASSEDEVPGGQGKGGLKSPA
# human RAR-related Orphan Receptor beta (RORb), RORB (gene 6096), sequence (Q92753 whole entry, looked up, the tested form may be a part): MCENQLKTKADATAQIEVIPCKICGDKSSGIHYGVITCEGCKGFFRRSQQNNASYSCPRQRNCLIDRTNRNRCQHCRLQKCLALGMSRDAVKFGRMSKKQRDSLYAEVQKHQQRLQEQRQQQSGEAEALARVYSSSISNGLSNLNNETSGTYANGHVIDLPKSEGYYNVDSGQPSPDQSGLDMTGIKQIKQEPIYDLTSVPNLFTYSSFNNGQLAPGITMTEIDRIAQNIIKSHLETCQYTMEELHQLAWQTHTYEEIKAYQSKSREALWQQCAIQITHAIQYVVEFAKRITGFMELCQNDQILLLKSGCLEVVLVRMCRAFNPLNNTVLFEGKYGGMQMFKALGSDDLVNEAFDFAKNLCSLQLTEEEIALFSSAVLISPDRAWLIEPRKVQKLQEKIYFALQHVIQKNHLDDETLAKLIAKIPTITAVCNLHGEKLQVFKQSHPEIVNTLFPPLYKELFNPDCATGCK
# Retinoic acid receptor RXR-alpha (Homo sapiens), sequence (P19793 whole entry, looked up, the tested form may be a part): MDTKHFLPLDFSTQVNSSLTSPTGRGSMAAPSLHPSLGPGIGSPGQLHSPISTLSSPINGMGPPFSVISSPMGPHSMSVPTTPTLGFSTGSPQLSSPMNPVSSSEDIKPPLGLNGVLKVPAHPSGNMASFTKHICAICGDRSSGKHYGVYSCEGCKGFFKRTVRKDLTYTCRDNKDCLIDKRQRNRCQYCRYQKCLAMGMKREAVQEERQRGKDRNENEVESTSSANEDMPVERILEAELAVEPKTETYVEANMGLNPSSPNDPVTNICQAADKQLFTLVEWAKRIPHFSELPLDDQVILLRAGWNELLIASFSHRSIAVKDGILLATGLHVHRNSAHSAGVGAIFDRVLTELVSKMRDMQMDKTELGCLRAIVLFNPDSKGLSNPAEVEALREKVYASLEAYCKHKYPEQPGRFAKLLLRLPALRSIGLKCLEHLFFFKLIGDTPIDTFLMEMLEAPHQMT
# Nuclear receptor subfamily 1 group I member 2 (Homo sapiens), sequence (O75469 whole entry, looked up, the tested form may be a part): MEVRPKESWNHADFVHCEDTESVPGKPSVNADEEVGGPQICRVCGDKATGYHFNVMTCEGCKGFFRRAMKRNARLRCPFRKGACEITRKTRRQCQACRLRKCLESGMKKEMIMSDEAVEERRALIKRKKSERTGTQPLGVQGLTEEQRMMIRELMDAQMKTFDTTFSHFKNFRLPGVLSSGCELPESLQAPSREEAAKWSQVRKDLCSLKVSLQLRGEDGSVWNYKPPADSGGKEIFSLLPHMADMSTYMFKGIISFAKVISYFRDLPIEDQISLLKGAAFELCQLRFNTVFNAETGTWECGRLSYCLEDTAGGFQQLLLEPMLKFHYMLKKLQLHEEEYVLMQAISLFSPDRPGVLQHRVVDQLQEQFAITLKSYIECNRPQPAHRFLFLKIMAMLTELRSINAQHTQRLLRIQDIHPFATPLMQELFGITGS
# human Peroxisome Proliferator-activated Receptor delta (PPARd), PPARD (gene 5467), sequence (Q03181 whole entry, looked up, the tested form may be a part): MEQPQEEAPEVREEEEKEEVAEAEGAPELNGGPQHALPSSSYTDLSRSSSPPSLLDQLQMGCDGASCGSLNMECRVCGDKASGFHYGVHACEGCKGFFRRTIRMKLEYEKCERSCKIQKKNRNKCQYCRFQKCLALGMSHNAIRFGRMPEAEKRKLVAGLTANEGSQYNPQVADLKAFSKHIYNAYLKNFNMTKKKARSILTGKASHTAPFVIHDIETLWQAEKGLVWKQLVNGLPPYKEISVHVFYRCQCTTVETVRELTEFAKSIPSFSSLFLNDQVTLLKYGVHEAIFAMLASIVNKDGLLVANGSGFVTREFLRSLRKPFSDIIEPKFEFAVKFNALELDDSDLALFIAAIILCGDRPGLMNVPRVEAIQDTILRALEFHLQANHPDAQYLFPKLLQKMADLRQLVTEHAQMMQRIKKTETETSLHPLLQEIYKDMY
# human Thyroid Receptor alpha (THRa1), THRA (gene 7067), sequence (P10827 whole entry, looked up, the tested form may be a part): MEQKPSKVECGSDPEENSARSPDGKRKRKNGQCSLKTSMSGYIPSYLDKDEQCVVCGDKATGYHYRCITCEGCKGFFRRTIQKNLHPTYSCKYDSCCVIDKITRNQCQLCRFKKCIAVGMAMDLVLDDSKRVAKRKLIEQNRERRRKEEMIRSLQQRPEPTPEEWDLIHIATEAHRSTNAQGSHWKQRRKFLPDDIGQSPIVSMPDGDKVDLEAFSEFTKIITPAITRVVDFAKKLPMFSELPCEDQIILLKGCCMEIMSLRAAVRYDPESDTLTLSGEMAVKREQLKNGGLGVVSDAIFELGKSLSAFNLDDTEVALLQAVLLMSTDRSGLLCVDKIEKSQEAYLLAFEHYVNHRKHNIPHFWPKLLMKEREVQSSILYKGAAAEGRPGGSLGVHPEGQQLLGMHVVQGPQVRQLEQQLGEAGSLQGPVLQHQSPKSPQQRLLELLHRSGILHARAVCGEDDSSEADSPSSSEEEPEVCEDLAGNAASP
# Peroxisome proliferator-activated receptor gamma (Homo sapiens), sequence (P37231 whole entry, looked up): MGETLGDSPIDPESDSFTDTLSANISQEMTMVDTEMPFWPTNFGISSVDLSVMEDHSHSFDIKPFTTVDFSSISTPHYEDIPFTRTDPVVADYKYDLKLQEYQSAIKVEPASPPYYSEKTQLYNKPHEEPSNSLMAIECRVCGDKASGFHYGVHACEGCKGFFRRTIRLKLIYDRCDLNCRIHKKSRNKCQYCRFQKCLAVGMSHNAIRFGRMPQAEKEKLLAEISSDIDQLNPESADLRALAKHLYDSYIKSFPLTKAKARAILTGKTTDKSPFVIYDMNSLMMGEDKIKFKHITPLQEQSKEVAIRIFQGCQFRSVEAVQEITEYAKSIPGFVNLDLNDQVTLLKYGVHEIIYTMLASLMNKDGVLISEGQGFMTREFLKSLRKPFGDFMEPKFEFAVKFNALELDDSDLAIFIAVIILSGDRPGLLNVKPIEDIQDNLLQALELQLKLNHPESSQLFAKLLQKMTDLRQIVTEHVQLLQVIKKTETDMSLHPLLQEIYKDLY
# E-selectin (Homo sapiens), sequence (P16581 whole entry, looked up): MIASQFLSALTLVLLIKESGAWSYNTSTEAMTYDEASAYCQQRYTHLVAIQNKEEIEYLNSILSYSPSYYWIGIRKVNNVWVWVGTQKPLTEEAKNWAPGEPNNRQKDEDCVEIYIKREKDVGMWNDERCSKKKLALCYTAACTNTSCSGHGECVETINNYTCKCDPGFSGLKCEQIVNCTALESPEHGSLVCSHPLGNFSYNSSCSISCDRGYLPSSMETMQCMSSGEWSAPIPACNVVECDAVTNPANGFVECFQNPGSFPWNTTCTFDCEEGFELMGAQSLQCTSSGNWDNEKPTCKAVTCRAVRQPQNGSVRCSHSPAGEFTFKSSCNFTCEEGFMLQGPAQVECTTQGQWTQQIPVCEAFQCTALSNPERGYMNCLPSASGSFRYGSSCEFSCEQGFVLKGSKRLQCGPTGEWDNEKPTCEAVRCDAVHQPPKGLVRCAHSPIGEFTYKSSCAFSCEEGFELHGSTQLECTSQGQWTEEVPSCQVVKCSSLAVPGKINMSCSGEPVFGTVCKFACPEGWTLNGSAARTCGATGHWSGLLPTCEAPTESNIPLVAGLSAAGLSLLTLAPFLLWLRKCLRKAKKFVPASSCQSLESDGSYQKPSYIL
structure (smiles),measurement,setting,value
OCC(F)(F)C(F)(F)C(F)(F)C(F)F,outcome,[1],inactive
same,outcome,[2],inactive
same,outcome,[3],inactive
same,outcome,[4],inactive
same,outcome,[5],inactive
same,outcome,[6],inactive
same,outcome,[7],inactive
same,outcome,[8],inactive
same,outcome,[9],inactive
same,outcome,[10],inactive
same,outcome,[11],inactive
same,outcome,[12],inactive
same,outcome,[13],inactive
same,outcome,[14],inactive
same,outcome,[15],inactive
CCO[Si](CCC(F)(F)C(F)(F)C(F)(F)C(F)(F)C(F)(F)C(F)(F)F)(OCC)OCC,outcome,[1],inactive
same,outcome,[2],inactive
same,outcome,[3],inactive
same,outcome,[4],inactive
same,outcome,[5],inactive
same,outcome,[6],inactive
same,outcome,[7],inactive
same,outcome,[9],inactive
same,outcome,[10],inactive
same,outcome,[16],inactive
same,outcome,[17],inactive
same,outcome,[11],inactive
same,outcome,[12],inactive
same,outcome,[13],inactive
same,outcome,[14],inactive
same,outcome,[15],inactive
O=C(CC(=O)C(F)(F)C(F)(F)F)C(F)(F)F,outcome,[1],inactive
same,outcome,[2],inactive
same,outcome,[3],inactive
same,outcome,[4],inactive
same,outcome,[5],inactive
same,AC50,[6],76.1 µM (active) and 61.2 µM (active)
same,outcome,[18],inactive
same,outcome,[7],inactive
same,outcome,[10],inactive
same,outcome,[16],inactive
same,outcome,[17],inactive
same,outcome,[11],inactive
same,outcome,[12],inactive
same,AC50,[13],30 µM (active) and 21.7 µM (active)
same,outcome,[14],inactive
same,outcome,[15],inactive
C=CC(=O)OCC(F)(F)C(F)(F)C(F)(F)C(F)(F)COC(=O)C=C,AC50,[1],20 µM (active) and 18 µM (active)
same,outcome,[2],inactive
same,outcome,[3],inactive
same,AC50,[4],47.1 µM (active) and 48.3 µM (active)
same,outcome,[19],inactive
same,AC50,[5],9.61 µM (active) and 8.46 µM (active)
same,AC50,[6],37.8 µM (active)
same,outcome,[9],inactive
same,outcome,[10],inactive
same,AC50,[16],1.1 µM (active)
same,outcome,[17],inactive
same,AC50,[11],35.8 µM (active) and 38.1 µM (active)
same,AC50,[12],20.2 µM (active) and 25.4 µM (active)
same,AC50,[13],33.8 µM (active) and 22.1 µM (active)
same,AC50,[14],49.4 µM (active) and 49 µM (active)
same,AC50,[15],17.2 µM (active) and 18.1 µM (active)
CCCCCCCCC(F)(F)C(F)(F)C(F)(F)C(F)(F)C(F)(F)C(F)(F)F,outcome,[1],inactive
same,outcome,[2],inactive
same,outcome,[3],inactive
same,outcome,[4],inactive
same,outcome,[19],inactive
same,outcome,[20],inactive
same,outcome,[5],inactive
same,outcome,[6],inactive
same,outcome,[7],inactive
same,outcome,[9],inactive
same,outcome,[10],inactive
same,AC50,[16],21.2 µM (active)
same,outcome,[11],inactive
same,outcome,[12],inactive
same,outcome,[13],inactive
same,outcome,[14],inactive
same,outcome,[15],inactive
FC(F)(F)C(F)(F)C(F)(F)C(F)(F)C(F)(F)C(F)(F)C(F)(F)C(F)(F)F,outcome,[1],inactive
same,outcome,[2],inactive
same,outcome,[3],inactive
same,outcome,[4],inactive
same,outcome,[20],inactive
same,outcome,[5],inactive
same,outcome,[6],inactive
same,outcome,[18],inactive
same,outcome,[7],inactive
same,outcome,[8],inactive
same,outcome,[10],inactive
same,outcome,[16],inactive
same,outcome,[17],inactive
same,outcome,[11],inactive
same,outcome,[12],inactive
same,outcome,[13],inactive
same,outcome,[14],inactive
same,outcome,[15],inactive
